Assay outcomes: PubChem BioAssay, The Scripps Research Institute Molecular Screening Center
Compounds with a hit are over-represented: about 3.1% of the library has one in this group of screens.
pPAFAH FP inh = pPAFAH (human) enzyme inhibition; Q13093; recombinant pPAFAH, FP-rhodamine probe fluorescence polarization; inhibition, % at 3.39 µM; actives 1.5% (n = 330,000);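 active means inhibition above the mean inhibition across the screen plus 3 SD, cut at about 25% in these data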;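 further: inhibitors block binding of the rhodamine activity-based probe so polarization drops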
Target sequence (Q13093 whole entry, looked up): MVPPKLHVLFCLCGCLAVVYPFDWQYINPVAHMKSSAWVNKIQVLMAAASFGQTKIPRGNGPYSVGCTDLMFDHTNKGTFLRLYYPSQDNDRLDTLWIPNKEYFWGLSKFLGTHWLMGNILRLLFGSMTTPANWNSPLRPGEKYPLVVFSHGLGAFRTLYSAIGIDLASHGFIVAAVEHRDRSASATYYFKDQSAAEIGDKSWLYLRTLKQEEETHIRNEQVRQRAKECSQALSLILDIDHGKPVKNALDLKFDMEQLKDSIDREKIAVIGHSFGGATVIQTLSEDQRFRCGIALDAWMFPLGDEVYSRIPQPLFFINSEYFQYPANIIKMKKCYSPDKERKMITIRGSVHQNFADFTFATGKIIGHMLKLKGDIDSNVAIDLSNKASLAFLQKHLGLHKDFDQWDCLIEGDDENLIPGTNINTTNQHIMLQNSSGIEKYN
PAFAH1B2 inh = inhibitors of human PAFAH1B2. inhibition, % at 3.39 µM. recombinant PAFAH1B2, FP-rhodamine activity probe, fluorescence polarization. actives 1.2% (n = 340,000). AID 492953. P68402;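 active means inhibition above the mean of all tested compounds plus 3 SD, cut at about 24% in these data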
Target sequence (P68402 whole entry, looked up): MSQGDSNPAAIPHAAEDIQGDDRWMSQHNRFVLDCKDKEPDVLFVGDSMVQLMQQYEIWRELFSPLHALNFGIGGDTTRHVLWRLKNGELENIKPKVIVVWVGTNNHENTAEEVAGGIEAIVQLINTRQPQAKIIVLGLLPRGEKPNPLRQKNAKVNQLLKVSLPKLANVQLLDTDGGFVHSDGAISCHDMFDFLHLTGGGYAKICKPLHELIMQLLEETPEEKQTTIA
PAFAH2 FP inh = inhibitors of human PAFAH2; recombinant PAFAH2, FP-rhodamine activity probe, fluorescence polarization; inhibition, % at 3.39 µM; Q99487; actives 0.99% (n = 340,000);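 active means inhibition above the mean over all tested compounds plus 3 SD, cut at about 30% in these data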;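 further: inhibitors block probe labeling of enzyme so polarization drops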
PAFAH1B3 inh = PAFAH1B3 (human) inhibition | Q15102 | recombinant PAFAH1B3, FP-rhodamine probe, fluorescence polarization | inhibition, % at 3.39 µM | actives 0.28% (n = 340,000) | AID 492972;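 active means inhibition above the screen-wide average of all tested compounds plus 3 SD, cut at about 25% in these data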
Rin1-Abl PPI inh = blocks binding of human Rin1 to Abl | P00519+Q13671 | TR-FRET Rin1/Abl binding, biochemical | actives 0.4% (n = 360,000) | inhibition, % at 7.35 µM; in the data active means inhibition above about 5%, passing the limit was not always enough
E coli Lon inh = E. coli protease La inhibition; P0A9M0; purified E. coli Lon protease, fluorescence polarization; inhibition, % at 7.94 µM; actives 0.42% (n = 360,000); in the data active means inhibition above about 13%, passing the limit was not always enough
pPAFAH confirm = pPAFAH (human) inhibition, confirmed; shares compounds with pPAFAH FP inh; recombinant pPAFAH, FP-Rh probe fluorescence polarization; inhibition, % at 3.39 µM; actives 72% (n = 2,300); AID 463230;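 active means mean inhibition of the triplicate above the hit cutoff set for the earlier primary screen, cut at about 25% in these data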
PAFAH2 FP conf = PAFAH2 (human) inhibition, confirmed; recombinant PAFAH2, FP-rhodamine activity probe, fluorescence polarization; inhibition, % at 3.39 µM; AID 493030; actives 65% (n = 2,300); shares compounds with PAFAH2 FP inh;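 active means mean inhibition over three repeats above a set limit taken from the earlier primary screen, cut at about 30% in these data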;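 further: inhibitor blocks binding of rhodamine activity probe so polarization falls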
Large screens that a line does not name were inactive (follow-up assays come after a bar, where shown).

CCc1ccc(NC(=O)C(C)OC(=O)c2cc(=O)[nH]c3ccc(S(=O)(=O)Nc4ccc(F)cc4)cc23)cc1 (configuration not stated)	pPAFAH FP inh 73.2 | pPAFAH confirm 55.8
CCn1c(SCCN2CCCCC2)nc2c1c(=O)n(C)c(=O)n2C	none (no result: pPAFAH FP inh)
O=[N+]([O-])c1cc(/C=N/Nc2nc3ccccc3[nH]2)c(O)cc1O	pPAFAH FP inh 40.3 (no result: PAFAH1B2 inh, PAFAH2 FP inh, PAFAH1B3 inh, Rin1-Abl PPI inh, E coli Lon inh) | pPAFAH confirm 34.5
COc1ccc(CNC(=O)CCC(=O)Nc2nnc(CC(C)C)s2)cc1	none
CN(C)c1ccc(C(=O)OCC(=O)N2CCCC2)cc1	none
CC(=O)C(C(C)=O)c1c(Cl)c(O)c(O)c2c(C(=O)c3ccccc3)coc12	pPAFAH FP inh 59 | pPAFAH confirm 45
Cn1c(O)c(/C=N/NC(=O)c2cc3ccccc3cc2O)c2ccccc21	pPAFAH FP inh 62, PAFAH1B2 inh 37, PAFAH1B3 inh 37 | pPAFAH confirm 49
COc1cccc2cc(CC(=O)c3ccc(C)cc3C)c(=O)oc12	none
COC(=O)c1ccccc1NC1=C/C(=N\S(=O)(=O)c2ccc(C(=O)O)cc2)c2ccccc2C1=O	pPAFAH FP inh 37, PAFAH1B2 inh 53, PAFAH2 FP inh 72, PAFAH1B3 inh 71 | pPAFAH confirm 39
C[C@H](CO)N1C[C@H](C)[C@H](CN(C)S(C)(=O)=O)Oc2c(cccc2N(C)C)C1=O	none
COc1ccc(NC(=O)CN(C)C(=O)Cc2n[nH]c(=O)c3ccccc23)cc1	none
CCc1ccc([C@@H]2C[C@H]3[C@@H](CN2S(=O)(=O)c2ccc(C)cc2)C(=O)C[C@@H](c2ccccc2F)N3S(=O)(=O)c2ccc(C)cc2)cc1	none (no result: pPAFAH FP inh, PAFAH1B2 inh, PAFAH2 FP inh, PAFAH1B3 inh)
O=C1CC(=C2c3ccccc3-c3ccccc32)C(=O)N1CCCCN1CCN(c2ccccc2)CC1	pPAFAH FP inh 41.1 | pPAFAH confirm inactive
CCOCCn1c(CN2CCc3ccccc3C2)nc2c1c(=O)n(C)c(=O)n2C	none
C[C@@H]1CN([C@@H](C)CO)C(=O)CCCn2nncc2CO[C@H]1CN(C)C(=O)Nc1ccc(-c2cccs2)cc1	none (no result: pPAFAH FP inh, PAFAH1B2 inh, PAFAH2 FP inh, PAFAH1B3 inh)
O=C(Oc1ccc(OC(=O)C2CCC2)cc1)C1CCC1	pPAFAH FP inh 42 | pPAFAH confirm inactive
C[C@@H]1CN([C@H](C)CO)C(=O)CCCn2cc(nn2)CO[C@H]1CN(C)S(=O)(=O)c1ccccc1C#N	none (no result: pPAFAH FP inh, PAFAH1B2 inh, PAFAH2 FP inh, PAFAH1B3 inh)
Cc1cc(/C=C(\C#N)C(=O)NCC2CCCO2)c(C)n1-c1ccc(Cl)cc1 (configuration not stated)	pPAFAH FP inh 67 | pPAFAH confirm 69
Cc1ccc(CNS(=O)(=O)c2cn(C)c(=O)n(C)c2=O)cc1	none
COc1cc(NS(=O)(=O)c2ccc(Nc3nc(-c4cccc([N+](=O)[O-])c4)cs3)cc2)nc(OC)n1	pPAFAH FP inh 47, PAFAH2 FP inh 43 | pPAFAH confirm 69 | PAFAH2 FP conf inactive
Nc1c(C(=O)NC2CC2)sc2nc3c(c(-c4ccco4)c12)CC/C3=C/c1ccco1	pPAFAH FP inh 88.5, PAFAH1B2 inh 28.1, PAFAH2 FP inh 46.1, PAFAH1B3 inh 56.3, Rin1-Abl PPI inh 12.9 | pPAFAH confirm 47.7
CCOC(=O)c1cc(C#N)c(SCC(=O)OC)[nH]c1=O	pPAFAH FP inh 34.8 | pPAFAH confirm inactive
O=S(=O)(Nc1ccc2c(c1)nc1n2CCN(Cc2ccccc2)C1)c1ccc(Cl)cc1	pPAFAH FP inh 38.4, PAFAH1B2 inh 32.8 | pPAFAH confirm inactive
COc1ccc(CCNC(=S)N2CCN(S(=O)(=O)c3ccccc3)CC2)cc1	none
O=C(NCc1ccccc1)c1ccc2c(=O)[nH]c3c(C(=O)NCC4CCCO4)sc(=S)n3c2c1 (configuration not stated)	pPAFAH FP inh 63.3, PAFAH1B2 inh 34.7, PAFAH2 FP inh 53.6, PAFAH1B3 inh 34.1 | pPAFAH confirm 81.3
COc1cccc(-n2c(SCc3cc(=O)oc4cc(O)c(O)cc34)nc3ccccc3c2=O)c1	pPAFAH FP inh 94, PAFAH2 FP inh 64 | pPAFAH confirm 92 | PAFAH2 FP conf 54
O=[N+]([O-])c1ccccc1NC(=S)N/N=C/c1ccc(O)c(O)c1	pPAFAH FP inh 59, PAFAH2 FP inh 49 | pPAFAH confirm 64
O=C(N/N=C/c1ccc(Cl)cc1)c1ccc2c(c1)OCO2	none
O=C(COC(=O)C1CCC1)Nc1cc(S(=O)(=O)N2CCOCC2)ccc1Cl	none (no result: pPAFAH FP inh, PAFAH1B2 inh, PAFAH2 FP inh, PAFAH1B3 inh)
O=C(COC(=O)C12CC3CC(CC(O)(C3)C1)C2)Nc1ccccc1OC(F)F	none
O=C(NCc1ccco1)c1sc(=S)n2c1[nH]c(=O)c1ccccc12	pPAFAH FP inh 47.0 | pPAFAH confirm 61.0
COC(=O)[C@H](CCSC)NC(=O)Cn1cnc2c(SC)nc(N)nc21	none
O=C(O)c1cc(N2CCCCC2)ccn1	none (no result: pPAFAH FP inh)
O=c1cc(CO)occ1OCc1ccccc1	none
O=C(NCc1ccccc1Cl)[C@H]1CCCN1C(=O)[C@H]1CCCN1C(=O)c1cccc2ccccc12	none (no result: pPAFAH FP inh, PAFAH1B2 inh, PAFAH2 FP inh, PAFAH1B3 inh, Rin1-Abl PPI inh)
O=C(O)Cn1ccnc1[N+](=O)[O-]	none (no result: pPAFAH FP inh, PAFAH1B2 inh, PAFAH2 FP inh, PAFAH1B3 inh)
O=[N+]([O-])c1ccc(O)c(C=Nc2ccc3nc(-c4ccccc4)[nH]c3c2)c1	none
COc1cc(/C=C2\SC(=S)NC2=O)ccc1OS(=O)(=O)c1ccccc1	none (no result: PAFAH1B2 inh, PAFAH2 FP inh, PAFAH1B3 inh, Rin1-Abl PPI inh, E coli Lon inh)
O=C(O)c1ccccc1NS(=O)(=O)c1ccc(NN=Cc2cccc(Cl)c2)c([N+](=O)[O-])c1	pPAFAH FP inh 66 | pPAFAH confirm 77
CCCCc1nnc(NC(=O)CCSc2ccccc2)s1	none
CCC1Oc2ccccc2N(CC(=O)N2CC(C)CC(C)C2)C1=O (configuration not stated)	none (no result: pPAFAH FP inh, PAFAH1B2 inh, PAFAH2 FP inh, PAFAH1B3 inh)
C=CCOc1ccc(C(c2c(C(=O)O)[nH]c3ccccc23)c2c(C(=O)O)[nH]c3ccccc23)cc1	pPAFAH FP inh 44, PAFAH1B2 inh 66, PAFAH2 FP inh 55 | pPAFAH confirm 30
CC(C)Cn1c(=O)c(C(=O)NCc2ccccn2)c(O)c2ccccc21	pPAFAH FP inh 55.7 | pPAFAH confirm inactive
CC(Sc1nc(N)cc(N)n1)C(=O)NCCC1=CCCCC1 (configuration not stated)	none
O=C(CC1Nc2cccc3cccc(c23)NC1=O)Nc1ccc(F)cc1 (configuration not stated)	pPAFAH FP inh 59.6 | pPAFAH confirm inactive
CC(=O)c1ccc(N(CC(=O)NC2CCCC2)C(=O)CNC(=O)c2ccco2)cc1	none
O=C(O)c1ccccc1NS(=O)(=O)c1ccc(NN=Cc2ccc(F)cc2)c([N+](=O)[O-])c1	pPAFAH FP inh 58 | pPAFAH confirm 77
COc1ccc(NC(=O)CC2Nc3cccc4cccc(c34)NC2=O)cc1 (configuration not stated)	none
